In PubChem BioAssay (Tox21):
Inconclusive results are not listed. Active and inactive are the calls of the source. Unless noted, calls come from the whole dose curve; as a rule, active = well fitted curve in the direction sought with a large enough effect in the repeat runs; inconclusive = weak or mixed curves; inactive = no such curve, though single readings can be large; an effect the other way counts as inactive or inconclusive.

Assays:
[1] = qHTS assay to identify small molecule agonists of the peroxisome proliferator-activated receptor delta (PPARd) signaling pathway - cell viability counter screen (AID 743211); settings: PPARd-bla HEK293H viability, CellTiter-Glo luminescence, 17 h; series mostly up to 62.6 µM; note: nearly all actives have a fitted effect of over 55% in size
In short: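 Luminescent ATP viability assay (CellTiter-Glo, 30 min RT) in UAS-bla HEK293H cells carrying the PPAR delta reporter construct, 3000 cells/well, after a 17 h compound treatment at 37 C.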

[2] = qHTS assay to identify small molecule antagonists of the peroxisome proliferator-activated receptor delta (PPARd) signaling pathway - cell viability counter screen (AID 743213); settings: PPARd-bla HEK293H viability, CellTiter-Glo luminescence, 17 h; series mostly up to 62 µM; note: nearly all actives have a fitted effect of over 50% in size
In short: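 Same-well viability: cells pre-incubated 5 h, dosed with compound plus 300 nM L165041, kept 17 h at 37 C, FRET substrate 2 h RT, then CellTiter-Glo 30 min RT and luminescence.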

[3] = qHTS assay to identify small molecule agonists of the farnesoid-X-receptor (FXR) signaling pathway - cell viability counter screen (AID 743218); settings: FXR-bla HEK293T viability, CellTiter-Glo luminescence, 16 h; series mostly up to 62.6 µM; note: nearly all actives have a fitted effect of over 45% in size
In short: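 Cytotoxicity counter-screen run in parallel, same wells: FXR-UAS-bla HEK 293T cells dosed 16 h at 37 C, viability read by CellTiter-Glo luminescence after 30 min at room temperature.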

[4] = qHTS assay to identify small molecule antagonists of the farnesoid-X-receptor (FXR) signaling pathway - cell viability counter screen (AID 743221; active = well fitted cell-killing curve with a large enough effect in the repeat runs, not every such curve was filed as active; note: nearly all actives have a fitted effect of over 50% in size); settings: FXR-bla HEK293T viability, CellTiter-Glo luminescence, 16 h; series mostly up to 62.6 µM
In short: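 In GeneBLAzer FXR-UAS-bla HEK 293T cells stimulated with 50 uM chenodeoxycholic acid (final), compounds acted for 16 h at 37 C. Viability was assessed afterwards by CellTiter-Glo luminescence.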

[5] = qHTS assay to identify small molecule agonists of the vitamin D receptor (VDR) signaling pathway - cell viability counter screen (AID 743224); settings: VDR-bla HEK293T viability, CellTiter-Glo luminescence, 16 h; series mostly up to 62.6 µM; note: nearly all actives have a fitted effect of over 50% in size
In short: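 Viability is measured in the same wells as the VDR-bla reporter assay: after 16 h compound treatment and 2 h substrate loading, CellTiter-Glo is added and luminescence read 30 min later.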

[6] = qHTS assay to identify small molecule antagonists of the vitamin D receptor (VDR) signaling pathway - cell viability counter screen (AID 743225); settings: VDR-bla HEK293T viability, CellTiter-Glo luminescence, 16 h; series mostly up to 61 µM; note: nearly all actives have a fitted effect of over 50% in size
In short: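 Luminescent cell viability (CellTiter-Glo) in VDR-bla HEK 293T cells after 16 h compound exposure at 37C in the presence of 3 nM final 1-alpha,25-dihydroxy vitamin D3.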

[7] = qHTS assay to identify small molecule agonists of the NFkB signaling pathway - cell viability counter screen (AID 1159515; calls by dose curve; note: nearly all actives have a fitted effect of over 55% in size); settings: NFkB-bla ME-180 viability, CellTiter-Glo luminescence, 5 h; series mostly up to 61 µM
In short: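 Multiplexed viability readout: after the 5 hr compound exposure and 1.5 hr FRET substrate step, CellTiter-Glo reagent went into the same NFkB-bla ME-180 wells; ATP luminescence was measured after 30 min at room temperature.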

[8] = qHTS assay to identify small molecule agonists of the endoplasmic reticulum stress response signaling pathway - cell viability counter screen (AID 1159517; calls by dose curve; note: nearly all actives have a fitted effect of over 50% in size); settings: ESRE-bla HeLa viability, CellTiter-Glo luminescence, 5 h; series mostly up to 61 µM
In short: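 CellTiter-Glo was added to wells already read for beta-lactamase FRET, and luminescence was recorded 30 min later. Cells: ESRE-bla HeLa, 1,500 per well, compound exposure 5 hr at 37 C.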

[9] = qHTS assay to identify small molecule antagonists of the retinoid-related orphan receptor gamma (ROR-gamma) signaling pathway - cell viability counter screen (AID 1159520); settings: Tet-on RORgamma CHO cells viability, ATP luminescence, 16 h; series mostly up to 92.4 µM; note: nearly all actives have a fitted effect of over 50% in size
In short: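 Tet-on ROR gamma CHO cells (1,000/well) were plated 4 hr, given compounds in DMSO for 2 hr at 37 C, then induced with 1 uM final doxycycline for 16 hr. Viability was read as ATP by CellTiter-Glo luminescence after 30 min.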

[10] = molecular target: Nuclear receptor ROR-gamma (Homo sapiens) (UniProt P51449); assay: qHTS assay to identify small molecule antagonists of the retinoid-related orphan receptor gamma (ROR-gamma) signaling pathway (AID 1159521); settings: Tet-on RORgamma CHO cells, RORE-luciferase, 16 h; series mostly up to 92.4 µM
In short: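 CHO cells expressing RORγ under a TET-on promoter, luciferase under RORE control. Dox 1 uM final, 16 h; compounds added 2 h prior. Luminescence decrease measured.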

[11] = qHTS assay to identify small molecule agonists of the AP-1 signaling pathway - cell viability counter screen (AID 1159525; calls by dose curve; note: nearly all actives have a fitted effect of over 55% in size); settings: ME-180 AP-1-bla cells viability, ATP luminescence, 5 h; series mostly up to 76.8 µM
In short: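 ME-180 AP-1-bla, 2500 cells/well, Opti-MEM + 0.5% dialyzed FBS; overnight 37 °C; cpd 15-pt titration, 5 h 37 °C; CellTiter-Glo 30 min RT; luminescence read; normalised to TOAB and DMSO controls.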

[12] = qHTS assay to identify small molecule agonists of the AP-1 signaling pathway (AID 1159526; calls by dose curve); settings: ME-180 (cervical carcinoma) AP-1-bla reporter, beta-lactamase FRET ratio, 5 h; series mostly up to 76.8 µM
[13] = molecular target: Peroxisome proliferator-activated receptor delta (Homo sapiens) (UniProt Q03181); assay: qHTS assay to identify small molecule antagonists of the peroxisome proliferator-activated receptor delta (PPARd) signaling pathway (AID 743215; active = well fitted inhibition curve with a large enough effect in the signal ratio in the repeat runs, not every such curve was filed as active; the % refers to the signal ratio;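 note: cells stimulated with agonist L165041 at 300 nM final during compound exposure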); settings: HEK293H PPARd-UAS-bla, beta-lactamase FRET ratio, antagonist, 17 h; series mostly up to 62 µM
In short: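 Inhibition of L165041-driven (300 nM final) PPARd signaling is scored in HEK293H UAS-bla cells. Exposure lasts 17 h at 37 C; beta-lactamase activity is then read by FRET substrate fluorescence after 2 h at room temperature.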

[14] = qHTS assay to identify small molecule agonists of the endoplasmic reticulum stress response signaling pathway (AID 1159516; active = well fitted activation curve with a large enough effect in the signal ratio in the repeat runs, not every such curve was filed as active; the % refers to the signal ratio); settings: ESRE-bla HeLa, ER stress beta-lactamase reporter, 5 h; series mostly up to 61 µM
In short: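 Tox21 10K library screened in quantitative HTS format on ESRE-bla HeLa cells, a beta-lactamase reporter under ER stress response element control; 5 hr treatment, FRET read.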

[15] = molecular target: Peroxisome proliferator-activated receptor delta (Homo sapiens) (UniProt Q03181); assay: qHTS assay to identify small molecule agonists of the peroxisome proliferator-activated receptor delta (PPARd) signaling pathway (AID 743212; calls by dose curve); settings: HEK293H PPARd-UAS-bla, beta-lactamase FRET ratio, 17 h; series mostly up to 62.6 µM
In short: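 A PPARd-bla HEK293H line with beta-lactamase under an Upstream Activator Sequence is treated with compounds at 37 C. Substrate loading for 2 h at room temperature precedes the fluorescence measurement.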

[16] = molecular target: Vitamin D3 receptor (Homo sapiens) (UniProt P11473); assay: qHTS assay to identify small molecule agonists of the vitamin D receptor (VDR) signaling pathway (AID 743222; calls by dose curve); settings: HEK293T VDR-UAS-bla, beta-lactamase FRET ratio, 16 h; series mostly up to 63.5 µM
In short: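 Quantitative HTS agonist-mode screen: compounds in DMSO were pin-transferred onto VDR-bla cells and incubated 16 h at 37C, 5% CO2. Reporter activity was detected with LiveBLAzer B/G FRET substrate after 2 h at room temperature.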

[17] = molecular target: Vitamin D3 receptor (Homo sapiens) (UniProt P11473); assay: qHTS assay to identify small molecule antagonists of the vitamin D receptor (VDR) signaling pathway (AID 743223; active = well fitted inhibition curve with a large enough effect in the signal ratio in the repeat runs, not every such curve was filed as active; the % refers to the signal ratio); settings: VDR-UAS-bla HEK293T, beta-lactamase FRET ratio, 16 h; series mostly up to 61 µM
In short: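 Agonist 1alpha,25-dihydroxyvitamin D3 (3 nM in well) was added with each compound to VDR-bla cells preincubated 4 h. Cells stood 16 h at 37C, then FRET substrate 2 h at room temperature; fluorescence intensity recorded.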

[18] = molecular target: Bile acid receptor (Homo sapiens) (UniProt Q96RI1); assay: qHTS assay to identify small molecule antagonists of the farnesoid-X-receptor (FXR) signaling pathway (AID 743217; active = well fitted inhibition curve with a large enough effect in the signal ratio in the repeat runs, not every such curve was filed as active; the % refers to the signal ratio); settings: HEK293T FXR-UAS-bla, beta-lactamase ratio, CDCA-stimulated, 16 h; series mostly up to 62.6 µM
In short: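 Antagonist mode against 50 uM (final) chenodeoxycholic acid stimulation in FXR-bla HEK 293T cells, 16 h at 37 °C. Inhibition detected as reduced beta-lactamase activity via LiveBLAzer B/G FRET fluorescence after 2 h at room temperature.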

[19] = molecular target: Bile acid receptor (Homo sapiens) (UniProt Q96RI1); assay: qHTS assay to identify small molecule agonists of the farnesoid-X-receptor (FXR) signaling pathway (AID 743220; active = well fitted activation curve with a large enough effect in the signal ratio in the repeat runs, not every such curve was filed as active; the % refers to the signal ratio); settings: HEK293T FXR-UAS-bla, beta-lactamase FRET ratio, 16 h; series mostly up to 62.6 µM
In short: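 Beta-lactamase reporter under UAS control in GeneBLAzer FXR HEK 293T cells (5000/well) measured with LiveBLAzer FRET substrate after 2 h at room temperature. Compound exposure lasted 16 h at 37C.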

Measured: Potency

Chain of Peroxisome proliferator-activated receptor delta (Homo sapiens) (Q03181 whole entry, looked up): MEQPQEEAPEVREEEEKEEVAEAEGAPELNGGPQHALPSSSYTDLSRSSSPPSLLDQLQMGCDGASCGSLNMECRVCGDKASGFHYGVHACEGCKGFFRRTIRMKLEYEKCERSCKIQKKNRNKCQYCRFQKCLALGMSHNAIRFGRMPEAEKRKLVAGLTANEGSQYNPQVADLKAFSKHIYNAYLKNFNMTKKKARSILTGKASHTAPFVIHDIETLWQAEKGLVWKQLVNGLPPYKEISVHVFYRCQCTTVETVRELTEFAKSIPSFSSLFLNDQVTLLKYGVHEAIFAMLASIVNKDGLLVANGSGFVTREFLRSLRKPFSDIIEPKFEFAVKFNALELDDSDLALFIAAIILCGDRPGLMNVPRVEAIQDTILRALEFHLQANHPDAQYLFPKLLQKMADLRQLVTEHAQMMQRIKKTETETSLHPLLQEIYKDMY
Chain of Vitamin D3 receptor (Homo sapiens) (P11473 whole entry, looked up): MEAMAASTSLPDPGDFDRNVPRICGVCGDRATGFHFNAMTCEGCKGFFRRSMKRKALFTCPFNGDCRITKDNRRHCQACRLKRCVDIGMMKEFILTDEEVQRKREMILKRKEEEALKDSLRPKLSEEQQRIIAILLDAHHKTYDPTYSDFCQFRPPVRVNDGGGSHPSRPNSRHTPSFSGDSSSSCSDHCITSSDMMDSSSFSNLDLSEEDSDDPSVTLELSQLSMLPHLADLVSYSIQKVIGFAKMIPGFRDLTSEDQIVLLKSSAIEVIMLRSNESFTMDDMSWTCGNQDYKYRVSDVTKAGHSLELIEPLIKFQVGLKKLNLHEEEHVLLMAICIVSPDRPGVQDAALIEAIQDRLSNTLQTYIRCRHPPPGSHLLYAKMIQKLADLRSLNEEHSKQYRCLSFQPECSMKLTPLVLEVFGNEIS
Chain of Bile acid receptor (Homo sapiens) (Q96RI1 whole entry, looked up): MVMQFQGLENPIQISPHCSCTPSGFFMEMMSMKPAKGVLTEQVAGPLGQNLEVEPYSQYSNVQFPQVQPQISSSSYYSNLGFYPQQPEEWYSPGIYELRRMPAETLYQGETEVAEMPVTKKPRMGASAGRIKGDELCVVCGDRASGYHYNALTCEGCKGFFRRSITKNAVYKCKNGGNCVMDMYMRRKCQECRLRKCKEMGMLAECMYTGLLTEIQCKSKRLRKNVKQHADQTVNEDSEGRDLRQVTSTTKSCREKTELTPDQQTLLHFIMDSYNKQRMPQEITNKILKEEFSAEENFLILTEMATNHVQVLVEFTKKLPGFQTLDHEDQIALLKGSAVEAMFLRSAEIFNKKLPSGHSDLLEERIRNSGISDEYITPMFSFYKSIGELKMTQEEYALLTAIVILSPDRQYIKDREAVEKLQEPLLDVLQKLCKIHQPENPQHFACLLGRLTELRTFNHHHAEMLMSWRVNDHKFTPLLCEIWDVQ

CNc1c2c(nn1C)CCCC2
not listed: [13] | [14] | [15] | [16] | [17] | [18] | [19]
inactive: all other assays above

COC(=O)Nc1nc2ccc(C(=O)C3CC3)cc2[nH]1
not listed: [8] | [10] | [15] | [16] | [17] | [18] | [19]
inactive: all other assays above

Nc1ccc(N=Nc2ccc(N)cc2)cc1
not listed: [1] | [2] | [7] | [13] | [14] | [18] | [19]
inactive: all other assays above

CCCCCCC(O)CCCCCCCCCCC(=O)OC (centres undefined)
not listed: [8] | [12] | [18] | [19]
inactive: all other assays above

CC(=O)NNC(C)=O
not listed: [6] | [8] | [10] | [13] | [19]
inactive: all other assays above

COc1ccc2nc(S(=O)Cc3ncc(C)c(OC)c3C)[nH]c2c1 (centres undefined)
not listed: [7] | [14] | [18] | [19]
inactive: all other assays above

O=C(/C=C/c1ccc([N+](=O)[O-])cc1)c1ccccc1
not listed: [1] | [2] | [7] | [8] | [12] | [17] | [18] | [19]
inactive: all other assays above

O=S(=O)(Cl)c1c(Cl)cccc1Cl
not listed: [8] | [16] | [17] | [18] | [19]
inactive: all other assays above

CC(C)N=C=NC(C)C
not listed: [3] | [7] | [8] | [13] | [15] | [16] | [18] | [19]
inactive: all other assays above

O=C(O)CCC(=O)c1ccc(-c2ccccc2)cc1
not listed: [14]
inactive: all other assays above
